# Assay outcomes from PubChem BioAssay.
# TSG101-PTAP inh: qHTS Assay for Iinhibitors of HIV-1 Budding by Blocking the Interaction of PTAP/TSG101 | Tumor susceptibility gene 101 protein (Homo sapiens), Q99816 | Fluorescence polarization, FITC-PTAP peptide / Tsg101 binding | Potency, µM (highest dose often 115 µM), for the others: at the highest dose activity change, negative = inhibition, hits mostly inhibitors | 340,000 tested, under 10 active | AID 493005, 2010; active = well fitted inhibition curve with a large enough effect in the main read-out, with a control signal flat, not every such curve was filed as active; inconclusive = small, poorly fitted or top-dose-only effect, or effect the other way, or a change in a side signal; inactive = no such curve, though single readings can be large or run the other way; note: % of control where 0% means no effect
# Target sequence (Q99816 whole entry, looked up): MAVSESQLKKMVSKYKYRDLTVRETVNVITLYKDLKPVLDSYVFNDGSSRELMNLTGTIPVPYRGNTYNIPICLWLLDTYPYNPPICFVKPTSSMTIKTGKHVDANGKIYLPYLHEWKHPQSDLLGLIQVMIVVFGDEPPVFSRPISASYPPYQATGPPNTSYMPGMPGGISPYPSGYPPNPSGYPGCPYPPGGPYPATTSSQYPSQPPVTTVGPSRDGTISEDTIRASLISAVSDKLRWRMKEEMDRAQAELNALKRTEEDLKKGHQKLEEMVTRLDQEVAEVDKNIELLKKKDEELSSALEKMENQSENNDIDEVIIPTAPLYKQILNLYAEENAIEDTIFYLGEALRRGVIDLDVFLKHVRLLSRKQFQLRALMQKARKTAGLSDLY
#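 Fluorescence polarization binding of Tsg101 binding domain (10 uM final) to FITC-labeled PTAP peptide (50 nM final) in HEPES pH 7.5 buffer with NaCl, Tween 20, EDTA, TCEP. Compounds added before peptide; binding 20 min at RT.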
# PINK1 expr mod: A Quantitative High throughput Screen to Identify Chemical Modulators of PINK1 Expression; PINK1 immunofluorescence, high-content cytometry, 24 h; Potency, µM (top dose mostly 76.6 µM), without a hit: at the top dose activation (PINK1 increase), actives largely listed as activators; 410,000 tested, 0.2% active; AID 624263, 2012; active = well fitted activation curve with a large enough effect; inconclusive = small, poorly fitted or top-dose-only effect; cell line not stated here; note: % of control where 0% means no effect; nearly all actives have a fitted effect of over 65% in size
#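 Decision-based qHTS: stable cells, 24 h exposure to five compound concentrations, CCCP as control. Fixed cells stained for PINK1 plus nuclear, mitochondrial and cell markers, cytometer read.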
# KB-V1 cytotox: qHTS assay for MDR1-selective chemotherapeutics: Primary screen using the drug-selected MDR subline cells KB-V1 | KB-V1 MDR cells viability, CellTiter-Glo, 72 h | Potency, µM (titrated, usually from 46.1 µM), most hits filed as cytotoxic | 400,000 tested, 3.4% active; note: % is set by controls: 0 for no effect and ±100 for the full control effect; nearly all actives have a fitted effect of over 60% in size
#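 KB-V1 MDR subline cells in DMEM (phenol-red free, 10% FBS) exposed to compounds in qHTS concentration series for 72 h at 37 degrees C. Viability read by CellTiter-Glo luminescence; concentration-effect curves fitted after normalization and correction.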
# MCF10A rerep: A quantitative high throughput screen for small molecules that induce DNA re-replication in MCF 10a normal breast cells | MCF 10A DNA re-replication, Hoechst nuclear intensity, 48 h | Potency, µM (series often up to 46.1 µM), for inactives: at the top dose activity, positive = re-replication, actives largely listed as activators | 350,000 tested, 2.9% active | AID 624296, 2012; note: % of control where 0% means no effect; nearly all actives have a fitted effect of over 50% in size
# KB-3-1 tox: qHTS assay for MDR1-selective chemotherapeutics: Primary screen using the parental adenocarcinoma cell KB-3-1; KB-3-1 viability, CellTiter-Glo ATP luminescence, 72 h; Potency, µM (highest dose often 46.1 µM), actives largely listed as cytotoxic; 400,000 tested, 1.4% active; AID 1347075, 2019; note: % is set by controls: 0 for no effect and ±100 for the full control effect; nearly all actives have a fitted effect of over 60% in size
#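 KB-3-1 parental drug-naive adenocarcinoma cells in DMEM/10% FBS, incubated 72 h at 37 C with pin-transferred compounds across a concentration series. Viability by CellTiter-Glo luminescence; concentration-response curves fitted after normalization.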
# SW480 rereplic: A quantitative high throughput screen for small molecules that induce DNA re-replication in SW480 colon adenocarcinoma cells; SW480 DNA re-replication, Hoechst DNA content imaging, 48 h; Potency, µM (series often up to 46.1 µM), for the others: at the top dose re-replication activation, usual class: activators; 340,000 tested, 1.8% active; note: % of control where 0% means no effect; nearly all actives have a fitted effect of over 55% in size
#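 DNA re-replication was detected as more nuclei of elevated Hoechst intensity after 48 hr exposure to compound (23 nL pinned per well of 250 cells).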
# The depositor's hits bear a star; i = inactive; ? = inconclusive; / = not tested or not shown; [ ] = another dose, or the depositor's remark. Most compounds without a hit are left out; they make up all but 6.8% or so of the library. Unless noted, calls come from the whole dose curve; as a rule, active = well fitted curve in the direction sought with a large enough effect; inconclusive = small, poorly fitted or top-dose-only effect, or another doubt; inactive = no such curve, though single readings can be large; an effect the other way counts as inactive or inconclusive. Potency is the fitted concentration of half-maximal effect.
SMILES,TSG101-PTAP inh,PINK1 expr mod,KB-V1 cytotox,MCF10A rerep,KB-3-1 tox,SW480 rereplic
CCN(C[C@H]1N[C@@](Cc2ccccc2)(C(=O)OC)[C@H]2C(=O)N(Cc3ccccc3)C(=O)[C@@H]12)C(=O)C1CCCCC1,-2%,2%,i,-19%,i,?
COc1cccc(NC(=O)CN(C)C(=O)c2ccc(NC3CC3)c([N+](=O)[O-])c2)c1,-3%,3%,7.3µM*,4%,i,0%
Cc1ccccc1OCC(=O)N/N=C/c1cccc2cccnc12,0%,1%,?,17%,i,?
Cn1c(-c2cccc([N+](=O)[O-])c2)[n+](C)c2ccccc21,2%,1%,i,7%,i,2%
Cc1cc(C(F)(F)F)c(C#N)c(SCC(=O)Nc2nc3cc(Br)ccc3s2)n1,-1%,14µM*,?,13µM*,i,?
C(=N\n1cnnc1)/c1cn(Cc2ccccc2)c2ccccc12,-3%,-9%[38.3 µM],15µM*,?,i,-3%
COc1ccccc1NS(=O)(=O)c1cc(NC(=O)c2cccnc2)ccc1N1CCCCC1,-1%,0%,?,17%,?,3%
CCN1C(=O)C2(c3ccccc31)c1c(oc3ccc(C)cc3c1=O)C(=O)N2CCCOC(C)C (stereo not given),/,-1%,i,/,i,/
Cc1ccc([N+](=O)[O-])c(OCCN2C(=O)NC(C)(C)C2=O)c1,-7%,0%,i,-6%,i,-76%
Cc1cc(C)cc(OC(=O)c2snnc2C)c1,/,-3%,i,/,i,/
COc1ccc2ncc3c(-c4ccc(C)c(C)c4)nn(CC(=O)Nc4ccccc4)c3c2c1,/,8%,?,/,i,/
CC(=O)c1cccc(NC(=O)c2nc3ccccc3n(C)c2=O)c1,/,3%,?,/,?,/
O=C(CN1C(=O)COc2ccccc21)NCCc1ccc(Cl)cc1,/,2%,/,/,/,/
Cc1cccc(N2CCN(C(=O)c3c4c(nc5ccccc35)C(=O)N(C3CCCCC3)C4)CC2)c1C,/,1%,i,/,i,/
CCOc1cc(-c2noc(N)c2C(=O)OC)cc(OCC)c1OCC,-1%,6%,12µM*,25%,i,3%
CC1CCN(CCOCCOc2ccc(Br)cc2Cl)CC1,0%,1%,23µM*,?,?,?
Cc1ccc(OCC(=O)N2N=C(C(F)(F)F)CC2(O)C(C)(C)C)cc1C (stereo not given),-3%,5%,18µM*,8.2µM*,i,?
CCCCCC(=O)N/N=C/c1ccc([N+](=O)[O-])o1,-6%,5%[38.3 µM],i,28%,i,8.9µM*
COc1cc(/C=C2\SC(=O)N(CC(=O)Nc3cccc(C)c3)C2=O)ccc1OC(C)C(=O)O (stereo not given),0%,-2%,i,2%,i,-5%
O=C1c2cccc3cccc(c23)C(=O)N1Cc1ccccc1,-7%,12%,i,18%,i,6%
CCCCn1c(=NC(=O)c2ccco2)c(C(=O)OCC)cc2c(=O)n3ccccc3nc21,-2%,0%,i,?,i,-1%
CCNC(=O)c1cc2c(c(-c3cccc(-c4ccccc4F)c3)n1)[C@H](CCO)N(C(=O)CC)C2,/,4%,18µM*,/,?,/
CN(Cc1cccs1)c1ncnc2ccc(-c3ccc4cn(C)nc4c3)cc12,/,/,i,/,?,/
